The values below come from PubChem BioAssay.

“And” between values parts separate entries of the source, which are not always exact repeats. Identical values can stand only once. Inconclusive results are not listed. For part of these data: Potency and affinity values are given separately. The source made the active and inactive calls. Unless noted, the rule behind the calls is not given here.

By inhibition is commonly meant the drop in the measured response relative to a control, in per cent. The term remaining activity denotes the signal under treatment as a percentage of the control signal.

For experiment [1], the target named is ATP-dependent translocase ABCB1 (Homo sapiens) (UniProt P08183). Put plainly: P-glycoprotein substrate transport blockade – cell-based (AID 377; in the data active = fluorescence slope change above about 50%). The note with it: MDR1-expressing cells, fluorescent substrate accumulation slope; stronger effect = higher value; concentration not given here.
ATP-dependent translocase ABCB1 (Homo sapiens), sequence (P08183 whole entry, looked up): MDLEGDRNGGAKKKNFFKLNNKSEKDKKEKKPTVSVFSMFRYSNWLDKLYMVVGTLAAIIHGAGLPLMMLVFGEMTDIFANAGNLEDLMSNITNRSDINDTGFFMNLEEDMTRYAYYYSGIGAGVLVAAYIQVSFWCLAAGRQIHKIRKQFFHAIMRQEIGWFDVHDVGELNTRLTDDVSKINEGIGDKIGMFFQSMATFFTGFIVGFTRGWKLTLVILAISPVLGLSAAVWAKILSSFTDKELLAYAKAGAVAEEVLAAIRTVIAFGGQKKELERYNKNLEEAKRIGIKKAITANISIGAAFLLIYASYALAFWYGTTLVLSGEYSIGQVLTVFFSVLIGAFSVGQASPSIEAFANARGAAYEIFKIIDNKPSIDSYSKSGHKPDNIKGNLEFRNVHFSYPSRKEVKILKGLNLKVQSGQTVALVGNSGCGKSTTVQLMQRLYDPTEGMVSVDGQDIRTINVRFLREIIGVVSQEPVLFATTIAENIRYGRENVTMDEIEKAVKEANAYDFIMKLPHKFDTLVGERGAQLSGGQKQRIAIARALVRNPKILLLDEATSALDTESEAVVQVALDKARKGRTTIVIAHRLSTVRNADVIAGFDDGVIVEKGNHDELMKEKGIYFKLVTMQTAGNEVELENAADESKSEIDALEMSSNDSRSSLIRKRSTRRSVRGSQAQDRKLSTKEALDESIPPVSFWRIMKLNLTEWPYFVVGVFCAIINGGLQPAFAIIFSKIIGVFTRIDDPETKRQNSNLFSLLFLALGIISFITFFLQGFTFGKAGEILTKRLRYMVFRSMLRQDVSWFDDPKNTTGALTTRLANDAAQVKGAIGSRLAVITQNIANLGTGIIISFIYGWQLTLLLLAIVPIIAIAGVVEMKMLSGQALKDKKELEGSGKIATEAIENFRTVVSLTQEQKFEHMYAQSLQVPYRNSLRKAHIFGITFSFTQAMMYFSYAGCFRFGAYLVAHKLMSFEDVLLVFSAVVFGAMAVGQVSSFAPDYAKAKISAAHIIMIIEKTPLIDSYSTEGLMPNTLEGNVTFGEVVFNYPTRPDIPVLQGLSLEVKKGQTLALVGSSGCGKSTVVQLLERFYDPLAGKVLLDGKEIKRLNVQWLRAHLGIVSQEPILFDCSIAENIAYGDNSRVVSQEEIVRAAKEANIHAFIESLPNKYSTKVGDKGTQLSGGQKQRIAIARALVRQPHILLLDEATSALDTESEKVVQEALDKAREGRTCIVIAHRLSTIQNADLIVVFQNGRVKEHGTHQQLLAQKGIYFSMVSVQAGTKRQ
Experiment [2] in a line: blockers of polyQ-driven CASP3 activation – cell-based (AID 1583). The note with it: polyglutamine-induced caspase-3 activation, cell assay; stronger effect = higher value;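 tested at 10 µM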.
The nature of experiment [3]: restoration of touch response, mutant HTT neurons – whole organism, C. elegans mechanosensory neurons, N-terminal huntingtin (AID 1599). The note with it: C. elegans polyQ-huntingtin mechanosensory neurons, stronger effect = higher value.
A short description of experiment [4]: glutamate transport activators, MN-1 cells, MN-1 cell line (AID 1612).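 Note: tested at 1 µM final; 0% = mean of DMSO vehicle wells on each plate; positive means more glutamate uptake than control and negative means less.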 The note with it: MN-1 motor neuron cells, stronger effect = higher value.
A short description of experiment [5]: 75Q-TubH aggregate inhibition, S. cerevisiae, yeast (AID 1616). The note with it: S. cerevisiae 75Q-TubH polyglutamine aggregation suppression; stronger effect = higher value.
A short description of experiment [6]: compounds altering viability of human ES cells (AID 493140).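 Note: cells exposed to compounds for four days before counting.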 The note with it: human embryonic stem cell survival screen; stronger effect = higher value.
The nature of experiment [7]: GFP-Q80 aggregate reduction, neuronal-like cells, cell-based, NGF-treated PC12, GFPQ80 (AID 1614).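 Note: lower means fewer inclusions and 0 means no inclusions at all.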 The note with it: PC12 NGF-treated GFP-polyQ80 inclusion reduction.
A short description of experiment [8]: compounds altering circadian rhythm period length – cell-based, LOPAC library, luminescence reporter (AID 2774).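 Note: values are relative to mean of DMSO wells on each plate.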 The note with it: circadian reporter cells, at 7 µM, actives lie on both sides.
Experiment [9] relates to Hepatitis C virus NS3 helicase. The experiment is described as follows: blockers of NS3h binding to ssDNA – biochemical, fluorescence polarization, LOPAC1280 library, primary screen (AID 687035; in the data active = inhibition above about 37%). The note with it: Purified HCV NS3 helicase, Cy5-dT15 ssDNA binding fluorescence polarization; stronger effect = higher value; concentration not given here. A general note: Polarisation of emitted light reports the rotation of a fluorescent probe.

The nature of experiment [10]: compounds altering Cy5-DNA-NS3h complex signal – biochemical, LOPAC1280, artefact control for HCV NS3 helicase inhibitor project (AID 687037). The note with it: Cy5-DNA-NS3h complex fluorescence interference counterscreen. (The purpose of a counterscreen is to sort out artefacts and off-target activity.)
Experiment [11] relates to Aerobactin synthetase IucA (Klebsiella pneumoniae, hypervirulent). The experiment is described as follows: biochemical IucA inhibition screen of LOPAC library by absorbance (AID 1346212).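 Note: 100% = no compound wells and 0% = no enzyme wells.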 The note with it: IucA enzyme assay, absorbance (OD) readout; stronger effect = lower value;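 tested at 8 µM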.
Experiment [12] in a line: blockers of cellular phospholipid synthesis – cell-based, LOPAC library, screen 4, primary screen (AID 1347384). The note with it: animal cells, phospholipid biosynthesis inhibition screen; at 10 µM.

On to `Clc1ccc(CSC(Cn2ccnc2)c2ccc(Cl)cc2Cl)cc1` (stereo unspecified), for which the fluorescence slope change in [1] was 21.9% (inactive). In addition, the inhibition in experiment [2] turned out to be 16.4%. The compound also displayed a rescue above control in experiment [3] of 23. Further, the glutamate uptake change in experiment [4] is 6.86%. In [5], this compound displayed an aggregation suppression score of 0.000314. Further, the survival in experiment [6] is 7.67 (inactive).
In the case of `Oc1ccc(Cl)cc1`, the inhibition in [2] was -57%. The compound further displayed a rescue above control in [3] of 0.9. For the same compound, in experiment [4], the glutamate uptake change was determined as 4.5%. Also, the inclusion score in [7] stood at 2. For the same compound, the aggregation suppression score in experiment [5] came to 0.223.
As to `CCC1(CC)C(=O)C=CNC1=O`, the fluorescence slope change in [1] was 54.5% (active). In addition, the inhibition in experiment [2] is 13.3% and -20.6%. The rescue above control in experiment [3] is 1.62 and 19.3. In experiment [4], the glutamate uptake change is -11.1% and -15%. This compound also came in with an inclusion score in experiment [7] of 2. Also, in experiment [5], the aggregation suppression score was 0.581 and 1.33. Besides, the survival in experiment [6] was 10.8 (inactive).
As to `CCCCCCCCC(=O)NCc1ccc(O)c(OC)c1`, in experiment [8], the period change is 0.08 h (inactive).
Take `CC(=O)Nc1cc([As](=O)(O)O)ccc1O`: in experiment [2], the inhibition is -3.61%. Also, the rescue above control in experiment [3] is -5.17. The glutamate uptake change in [4] is -5.59%. Also, in experiment [7], the inclusion score came out at 2. Further, in experiment [5], the aggregation suppression score was determined as 1.35.
Consider `O=[N+]([O-])O[C@H]1CO[C@H]2[C@@H]1OC[C@H]2O[N+](=O)[O-]`, for which, in experiment [1], the fluorescence slope change is -12.8% (inactive). Besides, the inhibition in [2] stood at 15%. Further, the rescue above control in experiment [3] was -2.31. The glutamate uptake change in experiment [4] was -15.4%. Moreover, the inclusion score in experiment [7] is 1. This compound gave an aggregation suppression score in [5] of 1.27. Besides, in [6], the survival is 6 (inactive).
With `Cc1cc(O)ccc1Cl`, the inhibition in experiment [2] turned out to be 17.2%. The compound further displayed a rescue above control in experiment [3] of 2.39. Also, the glutamate uptake change in experiment [4] was -10.2%. This compound also came in with an inclusion score in experiment [7] of 2. The aggregation suppression score in experiment [5] came out at 0.639.
In the case of `Cc1cccc(C)c1NC1=NCCCS1`, in [1], the fluorescence slope change is 18% (inactive). For the same compound, the inhibition in experiment [2] was -1.23%; in experiment [9], -2% (inactive). In experiment [3], this compound displayed a rescue above control of -0.14. In addition, in experiment [4], the glutamate uptake change was -9.68%. In [7], this compound had an inclusion score of 2. Further, in experiment [5], the aggregation suppression score was 1.27. For the same compound, in experiment [8], the period change was -0.19 h (inactive). The survival in experiment [6] is 6.75 (inactive). For the same compound, the fluorescence ratio (interference) in experiment [10] is 1 (inactive). The remaining activity in experiment [11] is 121% (inactive). In addition, the compound was classed as inactive in [12].
With `CNC(C)(C)Cc1ccccc1`, in experiment [1], the fluorescence slope change was 29.7% (inactive). In addition, the inhibition in experiment [2] was -8.9%. Moreover, in experiment [3], the rescue above control was -1.26. Besides, in [4], the glutamate uptake change came out at 3.05%. The compound further returned an inclusion score in [7] of 2. Also, the aggregation suppression score in experiment [5] worked out at 1.35. For the same compound, the survival in [6] is 4.83 (inactive).
In the case of `NC(=O)c1cc([N+](=O)[O-])cc([N+](=O)[O-])c1`, the inhibition in experiment [2] is -15.4%. For the same compound, the rescue above control in experiment [3] was -6.77. Further, the glutamate uptake change in experiment [4] is -3.86%. The compound further registered an inclusion score in experiment [7] of 2. In addition, the aggregation suppression score in experiment [5] was 1.47.
For `C=C(C)[C@H]1CN[C@H](C(=O)O)[C@H]1CC(=O)O`, in [8], the period change was 0.025 h (inactive). The inhibition in [9] was -3% (inactive). In addition, the fluorescence ratio (interference) in [10] is 1 (inactive). Also, in experiment [11], the remaining activity is 119% (inactive). The result in [12] was inactive.
As for `COc1ccccc1N1CCNCC1`, in experiment [8], the period change was 0.075 h (inactive). Besides, the inhibition in experiment [9] is -4% (inactive). Further, in [10], the fluorescence ratio (interference) is 0.9 (inactive). In experiment [11], the remaining activity is 96.8% (inactive). In experiment [12], the compound was classed as inactive.
Consider `NCC(CC(=O)O)c1ccc(Cl)cc1` (stereo unspecified), for which the fluorescence slope change in experiment [1] was 76.7% (active). Further, the values for the inhibition in experiment [2] and in experiment [9] were -4.56% and -1% (inactive), respectively. The compound further showed a rescue above control in experiment [3] of 5.24. The glutamate uptake change in experiment [4] is -15.4%. Further, in experiment [7], the inclusion score amounted to 2. Also, the aggregation suppression score in experiment [5] worked out at 1.13. For the same compound, the period change in [8] was 0.145 h (inactive). For the same compound, in experiment [6], the survival was 9.17 (inactive). For the same compound, the fluorescence ratio (interference) in experiment [10] is 0.9 (inactive). For the same compound, the call in [12] was inactive.
